Compound activity as filed in PubChem.
PI5P4K alpha inh = blocks human PI5P4K alpha kinase activity; PI5P4Kalpha enzyme, ADP-Glo luminescence, 60 min; hits give low values; AID 652105; max response, %; P48426; 330,000 tested, 1.2% active; active = max response of -50% or lower; inconclusive = between -30% and -50%; inactive = -30% or higher; also: value at the top dose of about 77 µM
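Controls without substrate or without enzyme flank wells where PI5P4Kalpha converts substrate using 5 microM ATP (final). Incubation lasts 60 minutes at room temperature; ADP formed is read by ADP-Glo luminescence.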
PLK1 PBD block = PLK1 (human) polo-box domain binding inhibition; P53350; Plk1 PBD binding of FITC phosphopeptide, fluorescence polarization; Potency, µM, actives largely listed as inhibitors; 360,000 tested, 2.8% active; also: series mostly up to about 57 µM; nearly all actives have a fitted effect of over 65% in size
KAT2A inh = blocks human GCN5L2 histone acetyltransferase; GCN5L2 HAT assay, ThioGlo1 CoA-SH fluorescence; 390,000 tested, 0.21% active; Potency, µM (titrated, usually from 58.9 µM), usual class: inhibitors; Q92830; AID 504327
Target sequence (Q92830 whole entry, looked up): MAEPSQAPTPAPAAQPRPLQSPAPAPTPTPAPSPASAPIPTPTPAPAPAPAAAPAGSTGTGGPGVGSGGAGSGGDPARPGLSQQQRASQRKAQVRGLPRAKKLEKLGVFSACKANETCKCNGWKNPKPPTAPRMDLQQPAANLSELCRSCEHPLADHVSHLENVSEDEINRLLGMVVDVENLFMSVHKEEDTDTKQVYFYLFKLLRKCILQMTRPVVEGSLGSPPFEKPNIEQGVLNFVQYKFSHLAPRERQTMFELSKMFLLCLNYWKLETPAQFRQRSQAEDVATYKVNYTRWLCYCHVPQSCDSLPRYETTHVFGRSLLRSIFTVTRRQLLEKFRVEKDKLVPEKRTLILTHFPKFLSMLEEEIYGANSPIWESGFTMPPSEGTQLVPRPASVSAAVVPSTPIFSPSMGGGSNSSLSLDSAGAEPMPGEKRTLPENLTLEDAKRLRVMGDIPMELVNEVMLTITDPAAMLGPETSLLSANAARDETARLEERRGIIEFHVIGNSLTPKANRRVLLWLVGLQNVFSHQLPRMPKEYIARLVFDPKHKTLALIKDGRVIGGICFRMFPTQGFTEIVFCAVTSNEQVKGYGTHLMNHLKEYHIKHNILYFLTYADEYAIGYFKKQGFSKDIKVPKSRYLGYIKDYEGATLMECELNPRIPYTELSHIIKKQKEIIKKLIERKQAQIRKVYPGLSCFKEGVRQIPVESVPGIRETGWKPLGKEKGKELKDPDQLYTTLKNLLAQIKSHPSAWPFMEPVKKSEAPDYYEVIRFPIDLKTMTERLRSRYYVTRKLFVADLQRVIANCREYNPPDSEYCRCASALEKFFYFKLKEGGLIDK
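Compounds, pin-transferred from DMSO stocks, meet 20nM GCN5L2 for 15 min before the reaction begins with H3(1-25) peptide (75uM) and acetyl-CoA (70uM). Thiol-reactive ThioGlo1 reports CoA release over 20 min at room temperature.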
BAZ2B inh = blocks human BAZ2B; Q9UIF8; AlphaScreen BAZ2B-H3K14Ac peptide displacement; Potency, µM (doses to about 114 µM), hits mostly inhibitors; 360,000 tested, 4.4% active; also: nearly all actives have a fitted effect of over 60% in size
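Inhibition is scored as reduced AlphaScreen emission. The BAZ2B/b-H3(5-23)K14Ac complex (50 nM each) in PBS pH 7.4, 0.01% Tween-20 meets compound (up to 110 uM) for 30 min at RT before bead addition.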
JMJD2A Tudor = blocks the human JMJD2A Tudor domain; O75164; AlphaScreen JMJD2A-Tudor / H3K4me3 peptide binding; Potency, µM (titrated, usually from 114 µM), usual class: inhibitors; 390,000 tested, 4.4% active; AID 504339; also: nearly all actives have a fitted effect of over 50% in size
HP1b binding inh = HP1-beta chromodomain-methylated histone interaction inhibition; AlphaScreen HP1-beta / biotin-H3K9me3 peptide binding; Potency, µM (top dose mostly 114 µM), usual class: inhibitors; P83916; 390,000 tested, 0.56% active; also: nearly all actives have a fitted effect of over 70% in size
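HP1-beta protein (50 nM final) preincubated 30 min at room temperature with biotinylated H3(1-18)K9me3 peptide (50 nM) in PBS pH 7.4, 0.01% Tween-20, then compound added for 30 min. AlphaScreen streptavidin donor/nickel chelate acceptor beads (10 ug/mL final), 30 min dark, luminescence read.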
Of the large screens only hits and unclear results are named; the others gave an inactive call. Compounds with a hit are over-represented: about 7% of the library has one in this group of screens. Unless noted, calls follow the shape of the dose curve; as a rule, active = well fitted curve in the direction sought with a large enough effect; inconclusive = small, poorly fitted or top-dose-only effect, or another doubt; inactive = no such curve, though single readings can be large; an effect the other way counts as inactive or inconclusive.

CCc1ccc(OCc2nnc(-c3ccccc3Br)o2)cc1	PLK1 PBD block 30µM
COc1cccc(C2/C(=C(/O)c3ccccc3)C(=O)C(=O)N2CCCC(=O)O)c1 (centres undefined)	BAZ2B inh inconclusive, JMJD2A Tudor 50.1µM
COC(=O)c1ccc(-n2cncn2)c([N+](=O)[O-])c1	PLK1 PBD block 26.7µM, JMJD2A Tudor inconclusive
O=C(COc1ccccc1)Nc1nnc(-c2ccco2)o1	BAZ2B inh 18µM, JMJD2A Tudor 14µM
CNC(=S)N/N=C/c1cc(Br)cc(Br)c1O	PI5P4K alpha inh inconclusive, KAT2A inh inconclusive, BAZ2B inh 3.2µM, JMJD2A Tudor 32µM, HP1b binding inh inconclusive
CC(C)N(C)S(=O)(=O)c1ccc(NC(=O)CSC(=S)N2CCCC2)cc1	none
Cc1ncc(CO)c(/C=N/N=C/c2ccccc2O)c1O	BAZ2B inh inconclusive, JMJD2A Tudor inconclusive
O=C(/C=C/c1cccs1)NC1CCS(=O)(=O)C1 (centres undefined)	PLK1 PBD block 27µM, JMJD2A Tudor inconclusive, HP1b binding inh inconclusive
Cc1c(Cl)cccc1NC(=O)CCCCCN1C(=O)CCC1=O	none
Cc1cccc(C)c1-n1c(C)cc(/C=C2\NC(=O)NC2=O)c1C	BAZ2B inh 39.8µM, JMJD2A Tudor 50.1µM (no result: PI5P4K alpha inh)
N#Cc1cc2c(=O)n3ccccc3nc2n(-c2nnc(SCc3ccc(F)cc3)s2)c1=O	none (no result: PI5P4K alpha inh, PLK1 PBD block)
O=c1c2cccnc2n(-c2ccccc2)n1Cc1ccc(Cl)cc1	PLK1 PBD block 27µM
CCn1nnnc1SCC(=O)N1N=C(c2cccs2)CC1c1cccs1 (centres undefined)	none
O=C(Oc1ccc(C(=S)N2CCOCC2)cc1Br)c1ccccc1F	PLK1 PBD block 24µM, HP1b binding inh inconclusive
O=C(Nc1ccccc1)Nc1ccc2nnsc2c1	PLK1 PBD block 30µM, JMJD2A Tudor 79µM
CCCCN(C)C(=O)c1sc(=O)n(Cc2ccc(Cl)c(Cl)c2)c1C	none (no result: KAT2A inh, BAZ2B inh, JMJD2A Tudor, HP1b binding inh)
COc1ccc(CNC(=O)Nc2ccccc2)cc1	PLK1 PBD block 12µM
COc1cc(NC(=O)C2=C(C)OCCS2)c(Cl)cc1C(=O)NCCN(C)C	none
COc1nnc(-c2ccc(N3CCCCC3)c(NC(=O)COc3ccccc3)c2)c2ccccc12	none (no result: KAT2A inh, BAZ2B inh)
CC(=O)Nc1ccc(NC(=O)C(C)N2CCN(S(=O)(=O)c3ccc(C)cc3)CC2)cc1 (centres undefined)	PLK1 PBD block inconclusive
CN(C)c1ccc(C(=O)Nc2nnc(C3=COCCO3)o2)cc1	JMJD2A Tudor 79µM (no result: BAZ2B inh)
COc1cccc(C2CC(c3ccc(Cl)cc3)n3nc(N)nc3N2)c1 (centres undefined)	PLK1 PBD block 21µM, JMJD2A Tudor inconclusive
CCCN1CNc2c(c(=O)[nH]c(=S)n2CCc2cccc(C)c2C)C1	none (no result: PI5P4K alpha inh, PLK1 PBD block, KAT2A inh, BAZ2B inh)
COc1ccccc1Cc1nc2ccccc2nc1SCC(=O)N1CCN(c2ccccc2)CC1	BAZ2B inh inconclusive (no result: PI5P4K alpha inh, PLK1 PBD block)
O=C(CN1C(=O)NC2(CCCCCCC2)C1=O)Nc1ccc(Br)cc1Br	none
O=C(NCC1CCCCC1)c1cc(-c2cc(F)ccc2OCC2CCCO2)n[nH]1 (centres undefined)	none (no result: KAT2A inh, BAZ2B inh, JMJD2A Tudor, HP1b binding inh)
CCCN1CN=C(Nc2nc3ccccc3o2)NC1	none
COc1ccc(Br)cc1/C=N/N1C(=O)CSC1=S	PI5P4K alpha inh inconclusive, BAZ2B inh inconclusive, JMJD2A Tudor inconclusive, HP1b binding inh inconclusive
COC(=O)c1ccc(NC(=O)Cn2c([N+](=O)[O-])cnc2C)cc1	PLK1 PBD block 30µM
Cc1c(NC(=O)CSCc2c(F)cccc2Cl)c(=O)n(-c2ccccc2)n1C	none
O=[N+]([O-])c1ccccc1Nc1nc(-c2cccnc2)cs1	BAZ2B inh 14µM, JMJD2A Tudor 35µM, HP1b binding inh inconclusive
CCN1C(=O)/C(=C/c2cccs2)SC1=Nc1ccc(OC)cc1	JMJD2A Tudor inconclusive
N#CC(=C(O)COC(=O)Cc1c[nH]c2ccccc12)c1nc2ccccc2[nH]1	PI5P4K alpha inh -54 (no result: KAT2A inh, BAZ2B inh)
Cc1cc(CN2CCN(c3cccc(C)c3C)CC2)cs1	none (no result: PI5P4K alpha inh, PLK1 PBD block)
O=S(=O)(Nc1ccc(O)c2ccccc12)c1cccs1	PLK1 PBD block 12µM, JMJD2A Tudor 13µM, HP1b binding inh 45µM
